Screening results as filed in PubChem.
LmPK inhibitor: inhibitors of Leishmania mexicana pyruvate kinase; hit rate 0.37% among 290,000; Potency, µM (highest dose often 57.5 µM), inactives show at the highest dose activity change, negative = inhibition, usual class: inhibitors; Q27686; purified LmPK, Kinase-Glo ATP luminescence, 1 h; note: % is set by controls: 0 for no effect and ±100 for the full control effect
Target sequence (Q27686 whole entry, looked up): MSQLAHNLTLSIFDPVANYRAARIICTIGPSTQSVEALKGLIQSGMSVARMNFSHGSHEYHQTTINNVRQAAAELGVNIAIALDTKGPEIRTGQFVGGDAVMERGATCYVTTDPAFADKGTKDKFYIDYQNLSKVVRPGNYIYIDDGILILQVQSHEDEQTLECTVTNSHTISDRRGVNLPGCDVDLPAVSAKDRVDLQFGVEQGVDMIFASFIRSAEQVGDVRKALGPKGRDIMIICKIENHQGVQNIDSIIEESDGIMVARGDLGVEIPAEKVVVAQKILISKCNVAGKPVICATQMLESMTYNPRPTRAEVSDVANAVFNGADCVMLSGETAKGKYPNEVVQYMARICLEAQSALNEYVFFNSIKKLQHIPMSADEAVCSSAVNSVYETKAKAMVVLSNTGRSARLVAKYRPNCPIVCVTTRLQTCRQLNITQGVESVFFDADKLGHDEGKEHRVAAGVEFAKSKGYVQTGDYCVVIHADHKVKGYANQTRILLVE
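0.1 nM LmPK, 0.5 mM PEP, 0.1 mM ADP; 50 mM imidazole pH 7.2, 7 mM MgCl2, 50 mM KCl; 1 h RT. Kinase-Glo luminescence readout, normalized to no-enzyme (full inhibition) and uninhibited wells.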
Giardia FBPA inh-1: blocks Giardia fructose-bisphosphate aldolase activity | A8B2U2 | purified Giardia FBPA | Potency, µM (top dose mostly 59.6 µM), for inactives: top-dose activity, negative = inhibition, usual class: inhibitors | hit rate 0.71% among 290,000 | AID 2451; note: % is set by controls: 0 for no effect and ±100 for the full control effect; nearly all actives have a fitted effect of over 55% in size
Target sequence (A8B2U2 whole entry, looked up): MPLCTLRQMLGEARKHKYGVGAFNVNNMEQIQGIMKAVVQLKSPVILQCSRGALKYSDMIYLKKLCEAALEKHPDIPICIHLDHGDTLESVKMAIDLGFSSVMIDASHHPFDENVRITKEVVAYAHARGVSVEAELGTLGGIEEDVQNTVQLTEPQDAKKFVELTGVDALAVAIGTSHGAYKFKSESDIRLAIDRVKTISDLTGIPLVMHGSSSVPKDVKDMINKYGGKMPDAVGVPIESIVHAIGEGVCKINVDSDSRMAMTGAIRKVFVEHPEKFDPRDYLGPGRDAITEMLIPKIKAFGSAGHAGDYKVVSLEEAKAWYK
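40 nM FBPA preincubated 10 min at RT with compound (up to 57.5 uM final), then substrate plus GAPDH/TPI/NAD/arsenate coupling and diaphorase/resazurin added. Fluorescence read after 20 min at RT, 525/598 nm.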
RE007 growth inh: less growth of the S. pombe RE007 Vpr strain. hit rate 0.21% among 360,000. S. pombe RE007 Vpr strain, BacTiter-Glo ATP luminescence, 24 h. Potency, µM (top dose mostly 92.2 µM), without a hit: at the top dose activity change, negative = less growth, hits mostly inhibitors. AID 651644; active = well fitted falling curve with a large enough effect; inconclusive = small, poorly fitted or top-dose-only effect; inactive = no such curve, though single readings can be large or run the other way; note: % is set by controls: 0 for no effect and ±100 for the full control effect; nearly all actives have a fitted effect of over 50% in size
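Fission yeast strain RE007, carrying one chromosomally integrated HIV-1 vpr copy, was seeded at OD 0.01 in PMG+AL medium with 23 nL pinned compound. After 24 h at 30 °C and 99% humidity, viability was read by BacTiter-Glo luminescence.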
Tb PYK inh: inhibitors of Trypanosoma brucei pyruvate kinase; hit rate 0.12% among 410,000; Q57TT1; TbPYK enzyme, Kinase-Glo Plus ATP luminescence, 45 min; Potency, µM (series often up to 76.8 µM), without a hit: at the highest dose activity, negative = inhibition, usual class: inhibitors; note: % is set by controls: 0 for no effect and ±100 for the full control effect; nearly all actives have a fitted effect of over 50% in size
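Readout: single end-point luminescence (Kinase-Glo Plus, 10 min). Reaction conditions were TbPYK/substrate plus 130 uM ADP, 45 min at RT, pH 7.2 TEA buffer. No-enzyme wells served as controls, and data were normalized before concentration-response fitting.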
NS1 function inh: blocks influenza NS1 protein function; Potency, µM (doses to about 46.1 µM), without a hit: at the highest dose activity, positive = more growth; hit rate 0.4% among 270,000; AID 2326; calls by dose curve; note: actives are rising curves; nearly all actives have a fitted effect of over 50% in size
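Growth recovery, yeast-based: influenza A NS1 expressed in S. cerevisiae causes slow growth, and suppressors are detected by OD600. The parent strain without NS1 is used as positive control.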
Sm TGR inh: inhibitors of Schistosoma mansoni thioredoxin glutathione reductase; Q962Y6; purified TGR, DTNB reduction, TNB absorbance 405 nm; Potency, µM (titrated, usually from 114 µM), inactives show at the highest dose activity change, negative = inhibition, actives largely listed as inhibitors; hit rate 3% among 360,000; note: % is set by controls: 0 for no effect and ±100 for the full control effect; nearly all actives have a fitted effect of over 60% in size
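Kinetic colorimetric format: TGR-catalysed, NADPH-driven DTNB reduction monitored via TNB absorbance. Enzyme dispensed at 20 nM; compound exposure 15 min at room temperature before reaction start.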
Giardia growth: Giardia lamblia growth inhibition; Potency, µM (series often up to 57.5 µM), without a hit: at the highest dose activity change, negative = inhibition, actives largely listed as inhibitors; hit rate 5% among 1,500; AID 2785; Giardia lamblia trophozoite growth inhibition; shares compounds with Giardia FBPA inh-1;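 note: trophozoites exposed to compound for 48 h at 37 °C; % is set by controls: 0 for no effect and ±100 for the full control effect; nearly all actives have a fitted effect of over 70% in size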
Mammal cell tox: toxic to mammalian cells in Giardia aldolase counter-screen; shares compounds with Giardia FBPA inh-1; Potency, µM (highest dose often 57.5 µM), inactives show top-dose viability change, negative = toxicity, usual class: inhibitors; hit rate 4% among 1,500; AID 2786; mammalian cell viability counter-screen, qHTS;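 note: Chinese hamster ovary cells used as mammalian cytotoxicity surrogate; viability measured as cellular ATP by luminescence; compound exposure lasted 48 h before reading; % is set by controls: 0 for no effect and ±100 for the full control effect; nearly all actives have a fitted effect of over 60% in size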
Giardia FBPA inh-2: confirmation of Giardia fructose-bisphosphate aldolase inhibitors | hit rate 5% among 1,500 | purified Giardia aldolase enzyme activity, qHTS | shares compounds with Giardia FBPA inh-1 | AID 2787 | Potency, µM (series often up to 57.5 µM), for inactives: at the highest dose activity change, negative = inhibition, actives largely listed as inhibitors; note: % is set by controls: 0 for no effect and ±100 for the full control effect; nearly all actives have a fitted effect of over 45% in size
Rabbit aldolase: rabbit FBP aldolase inhibition by Giardia aldolase hits. shares compounds with Giardia FBPA inh-1. Rabbit muscle FBPA enzyme inhibition, selectivity counter-screen. Potency, µM (highest dose often 57.5 µM), for the others: top-dose activity, negative = inhibition, actives largely listed as inhibitors. hit rate 4% among 1,500. AID 2794; note: % is set by controls: 0 for no effect and ±100 for the full control effect; nearly all actives have a fitted effect of over 60% in size
GAPDH counter: counter-screen for Giardia aldolase inhibitors: GAPDH coupling enzyme; shares compounds with Giardia FBPA inh-1; hit rate 6% among 1,500; Potency, µM (highest dose often 57.5 µM), without a hit: at the top dose activity change, negative = inhibition, actives largely listed as inhibitors; AID 2795; GAPDH coupling enzyme counterscreen, biochemical, qHTS; note: % is set by controls: 0 for no effect and ±100 for the full control effect; nearly all actives have a fitted effect of over 55% in size
Starred values were filed as active, the others as inactive; [ ] = remark or other dose. This is a sample that favours compounds with a hit; in the whole collection about 3.5% have one here. Unless noted, calls come from the whole dose curve; as a rule, active = well fitted curve in the direction sought with a large enough effect; inconclusive = small, poorly fitted or top-dose-only effect, or another doubt; inactive = no such curve, though single readings can be large; an effect the other way counts as inactive or inconclusive. Potency is the fitted concentration of half-maximal effect.

CCOc1ccc(NC(=O)CSc2nc(-c3cccc(Cl)c3)nc3c2Cc2c(CO)cnc(C)c2O3)cc1 was read as Tb PYK inh 0.9% and Sm TGR inh inconclusive.
`Cc1onc(-c2ccccc2Cl)c1C(=O)N1CCCc2ccccc21` gave LmPK inhibitor 1.3%, Giardia FBPA inh-1 -6.2%, RE007 growth inh 0.5%, Tb PYK inh inconclusive, NS1 function inh -4.6% and Sm TGR inh 3.5%.
`CCc1ccc(-n2c(=O)c3cccnc3n2CC(=O)Nc2ccccc2C(F)(F)F)cc1` gave Tb PYK inh -2.5% and Sm TGR inh -2.4%.
Screening COc1ccc(C(=O)O)nc1C returned LmPK inhibitor -0.3%, Giardia FBPA inh-1 3.97µM*, Tb PYK inh 3.6%, NS1 function inh 3.3%, Sm TGR inh 17.3%, Giardia growth 8.4%[38.3 µM], Mammal cell tox -6.1%, Giardia FBPA inh-2 -3.5%, Rabbit aldolase -5.5% and GAPDH counter 1.5%.
For COc1ccc(/C=C2\SC(=S)N(C(Cc3ccccc3)C(=O)O)C2=O)cc1 (stereo not drawn) the results were LmPK inhibitor 5.4%, Giardia FBPA inh-1 20.8%, RE007 growth inh 10.6%, Tb PYK inh -2.9%, NS1 function inh -1.8% and Sm TGR inh 6.6%.
Screening C=CCn1c(COc2cccc3ccc(C)nc23)nnc1SCC(=O)O returned LmPK inhibitor -5.5%, Giardia FBPA inh-1 14.1µM*, RE007 growth inh 13.2%, Tb PYK inh -0.2%, NS1 function inh 11.6%, Sm TGR inh 14.4%, Giardia growth -18.8%, Mammal cell tox 9.4%, Giardia FBPA inh-2 -5.7%, Rabbit aldolase 3.7% and GAPDH counter 1.9%.
For CCC(=O)NC1=C(Cl)C(=O)C(NC(=O)CC)=C(Cl)C1=O the results were LmPK inhibitor inconclusive, Giardia FBPA inh-1 1.77µM*, Tb PYK inh 2.51µM*, NS1 function inh 2.2%, Sm TGR inh 0.224µM*, Giardia growth 13.6%[38.3 µM], Mammal cell tox inconclusive, Giardia FBPA inh-2 2.91µM*, Rabbit aldolase 5.17µM* and GAPDH counter 3.66µM*.
O=C(O)Cn1c2ccccc2c2n[nH]c(=S)nc21 was read as LmPK inhibitor 1.9%, Giardia FBPA inh-1 8.91µM*, RE007 growth inh 8.1%, Tb PYK inh inconclusive, NS1 function inh 2.3%, Sm TGR inh -36.0%, Giardia growth 19.3%, Mammal cell tox -2.8%, Giardia FBPA inh-2 6.6%, Rabbit aldolase 3.9% and GAPDH counter 8.2%.
`COc1ccc(Cn2c(-c3ccco3)nc3oc4cc(OC)ccc4c(=O)c3c2=O)cc1` gave LmPK inhibitor 1.1%, Giardia FBPA inh-1 -1.9%, RE007 growth inh -1.0%, Tb PYK inh 2.7%, NS1 function inh -11.9% and Sm TGR inh inconclusive.
Screening N#C/C(=N\Nc1ccccc1)C(N)=S returned LmPK inhibitor 5.5%, Giardia FBPA inh-1 19.9µM*, RE007 growth inh 26.8%, Tb PYK inh -6.6%, NS1 function inh -60.2%, Sm TGR inh -3.1%, Giardia growth inconclusive, Mammal cell tox 7.0%, Giardia FBPA inh-2 11.8%, Rabbit aldolase 24.4% and GAPDH counter 13.3%.
Screening COc1ccc(OC)c(C2CC(=O)N3CN(c4ccccc4)CSC3=C2C#N)c1 (stereo not drawn) returned LmPK inhibitor 18.0%, Giardia FBPA inh-1 1.77µM*, RE007 growth inh -1.6%, Tb PYK inh 3.55µM*, NS1 function inh -43.0%, Sm TGR inh 10µM*, Giardia growth inconclusive, Mammal cell tox 1.6%, Giardia FBPA inh-2 -22.0%, Rabbit aldolase inconclusive and GAPDH counter -15.4%.
`O=C(O)c1ncn(Cc2ccccc2)c1C(=O)O` gave LmPK inhibitor -8.0%, Giardia FBPA inh-1 7.92µM*, RE007 growth inh -8.0%, Tb PYK inh 0.0%, NS1 function inh 1.1%, Sm TGR inh 9.4%, Giardia growth inconclusive, Mammal cell tox -4.5%, Giardia FBPA inh-2 6.9%, Rabbit aldolase 2.9% and GAPDH counter 6.5%.
Screening NS(=O)(=O)c1ccc(CCNC(=O)CCS(=O)(=O)c2ccc(Br)cc2)cc1 returned LmPK inhibitor -2.2%, Giardia FBPA inh-1 4.8%, RE007 growth inh -15.5%, Tb PYK inh -6.3%, NS1 function inh 1.7% and Sm TGR inh 0.0%.
Screening O=C(CCCCn1c(=O)c2ccccc2n(Cc2ccc(F)cc2Cl)c1=O)NCCc1ccc(Cl)cc1 returned Tb PYK inh -3.8% and Sm TGR inh -2.3%.
`Oc1ccc2c3c1O[C@H]1[C@@H](O)C=CC4[C@@H](C2)NCC[C@@]341` (stereo partly drawn) gave Tb PYK inh -1.6%.
For COC(=O)/C=C/c1cccc(N(Cc2ccc(-c3ccc(N(C)C)cc3)cc2)C(=O)C2CCCCC2)c1 the results were Giardia FBPA inh-1 -7.9%.
For COc1ccc(C2C=C(c3ccc(F)cc3)Nc3nc(-c4ccc(Cl)cc4)nn32)cc1 (stereo not drawn) the results were Tb PYK inh -3.2% and Sm TGR inh 0.8%.
Screening Cc1cccc(CNC(=O)CSCc2cnn(-c3ccccc3)c2-n2cccc2)c1 returned Tb PYK inh -7.9% and Sm TGR inh 2.5%.
For CCOC(=O)/C(C#N)=N/Nc1c(C)n(C)n(-c2ccccc2)c1=O the results were LmPK inhibitor -1.7%, Giardia FBPA inh-1 15.8µM*, RE007 growth inh 6.0%, Tb PYK inh -2.3%, Sm TGR inh -7.4%, Giardia growth -4.6%[10.4 µM], Mammal cell tox -0.6%, Giardia FBPA inh-2 -0.5%, Rabbit aldolase -3.8% and GAPDH counter -2.7%.
